# Inconclusive results are not listed. Active and inactive are the calls of the source. Unless noted, no stated cut-off is given here; in the data, active means inhibition above about 80%; inactive means the rest.
# What was measured:
# [1] = growth inhibition of DIPG glioma cells, dose response, cell-based, SU-DIPG-XVII, MIPE5.0, CellTiter-Glo, qHTS (AID 1347060; cut-off not given, nearly all actives have AC50 up to about 26 µM;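 further: cells exposed to compound for 48 hours before viability readout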); conditions: SU-DIPG-XVII viability, CellTiter-Glo ATP luminescence
# [2] = growth inhibition of DIPG glioma cells, dose response, cell-based, SU-DIPG-XIII, MIPE5.0, CellTiter-Glo, qHTS (AID 1347064; cut-off not given, nearly all actives have AC50 up to about 23 µM;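 further: cells exposed to compound for 48 hours before the viability read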); conditions: SU-DIPG-XIII viability, CellTiter-Glo ATP luminescence
# [3] = viability loss in pontine glioma line – cell-based, SU-DIPG-XXV, MIPE5.0, CellTiter-Glo, qHTS, dose response (AID 1347065; cut-off not given, nearly all actives have AC50 up to about 26 µM;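 further: cells exposed to compound for 48 hours before ATP readout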); conditions: CellTiter-Glo ATP luminescence
# [4] = JHH-DIPG-1 glioma cell viability, MIPE5.0 library, CellTiter-Glo luminescence, qHTS (AID 1347067; cut-off not given, nearly all actives have AC50 up to about 26 µM;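 further: cells exposed to compound for 48 hours before readout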); conditions: JHH-DIPG-1 glioma viability, CellTiter-Glo ATP luminescence
# [5] = SU-DIPG-XXV glioma cell viability, MIPE5.0 library, qHTS (AID 1347068; cut-off not given, nearly all actives have IC50 up to about 30 µM;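 further: cells exposed to compound for 48 hours before viability readout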)
# [6] = sensitizers of A549 cells to miR-34 induction, primary screen, imaging, A549 dox-inducible miR-34, nuclei and caspase counts (AID 1347080;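 active means compounds whose cell count with miR-34 switched on is under 0.7 times the count with it off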); conditions: A549 miR-34 inducible, Hoechst nuclei count, 48 h
# [7] = survival rescue of mitochondrial mutant cells in low glucose, primary screen, MELAS cybrids, Rieske KO mouse fibroblasts, CellTiter-Glo (AID 1508586;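 active means mean z-score across replicates of 1.96 or higher in either the MELAS or the Rieske mutant cell line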;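 further: z relative to plate mean and SD of compound and empty wells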)
# [8] = LFS_MB_P medulloblastoma growth inhibition, cell-based, chromothripsis tumors, cisplatin or BGB combos (AID 1671449); conditions: LFS_MB_P medulloblastoma cells;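 further: cells exposed for 96 hours; 0% = vehicle DMSO and 100% = killing by high DMSO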
# [9] = HDN33 neuroblastoma growth inhibition, cell-based, chromothripsis tumors, cisplatin or BGB combos (AID 1671450); conditions: HDN33 neuroblastoma cells, stronger effect = higher value;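 further: cells exposed to compound for four days; 0% = vehicle DMSO and 100% = cell killing by high DMSO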
# [10] = ICB984 medulloblastoma cell growth inhibition, synergistic combos for chromothripsis tumors, cisplatin or BGB combos (AID 1671451; call rule not given here;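 further: cells exposed for 96 hours before readout; 0% = vehicle DMSO and 100% = killing by high DMSO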); conditions: ICB984 medulloblastoma cells, drug combinations, stronger effect = higher value
# [11] = LFS_MB_1R medulloblastoma cell growth inhibition, synergistic combos for chromothripsis tumors, cisplatin or BGB combos (AID 1671452); conditions: LFS_MB_1R medulloblastoma cells, stronger effect = higher value;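 further: cells exposed for 96 hours before readout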
# [12] = HTB85 osteosarcoma cell growth inhibition, synergistic combos for chromothripsis tumors, BGB or cisplatin IC20 combos (AID 1671453); conditions: HTB85 osteosarcoma cells, drug combinations, stronger effect = higher value;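 further: cells exposed for 96 hours before readout; 0% = vehicle DMSO and 100% = high DMSO killing control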
# [13] = CRL2098 osteosarcoma cell growth inhibition, synergistic combos for chromothripsis tumors, BGB or cisplatin IC20 combos (AID 1671454); conditions: CRL2098 osteosarcoma cells, drug combinations, stronger effect = higher value;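 further: cells exposed for 96 h before readout; 0% = vehicle DMSO and 100% = killing by high DMSO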
# [14] = HD-MB03 medulloblastoma cell growth inhibition, synergistic combos for chromothripsis tumors, BGB or cisplatin IC20 combos (AID 1671455; in the data active means inhibition above about 83%;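 further: 0% = vehicle DMSO and 100% = high DMSO as cytotoxic control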); conditions: HD-MB03 medulloblastoma cells, stronger effect = higher value
# [15] = UWB1.289 ovarian carcinoma cell growth inhibition, synergistic combos for chromothripsis tumors, BGB or cisplatin combos (AID 1671456); conditions: UWB1.289 ovarian carcinoma cells, stronger effect = higher value;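 further: cells exposed to compound for four days; 0% = vehicle DMSO and 100% = killing by high DMSO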
# [16] = MDA-MB-436 breast carcinoma cell growth inhibition, synergistic combos for chromothripsis tumors, BGB or cisplatin combos (AID 1671458; call rule not given here;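 further: cells exposed for 96 hours; 0% = vehicle DMSO and 100% = killing by high DMSO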); conditions: MDA-MB-436 breast carcinoma growth inhibition, drug combinations, stronger effect = higher value
# [17] = growth inhibition of BT084 medulloblastoma cells, cell-based, ICGC_MB145, cisplatin and BGB IC40 combos (AID 1671461); conditions: drug combinations, stronger effect = higher value;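 further: cells exposed to drugs for 96 hours; 0% = vehicle DMSO and 100% = high DMSO full killing control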
# [18] = growth inhibition of RCMB18 medulloblastoma cells, cell-based, cisplatin and BGB IC40 combos (AID 1671462); conditions: stronger effect = higher value;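 further: cells exposed to compound for four days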
# [19] = growth inhibition of CRL1545 osteosarcoma cells, cell-based, cisplatin and BGB IC20 combos (AID 1671464); conditions: stronger effect = higher value;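 further: cells exposed to compound for 96 hours before readout; 0% = vehicle DMSO and 100% = high DMSO killing control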
# [20] = measured here: combination with BGB IC40, at 0.05 µM
# [21] = measured here: with BGB IC20 combination, at 0.5 µM
# [22] = measured here: with cisplatin IC20 combination, at 0.5 µM
# [23] = measured here: combination with cisplatin, at 0.5 µM
smiles,measurement,setting,value
CCOC(=O)CCNc1cc(N2CCc3ccccc3CC2)nc(-c2ccccn2)n1,AC50,[1],2950 nM (active)
same,AC50,[2],3320 nM (active)
same,AC50,[3],14800 nM (active)
same,AC50,[4],5250 nM (active)
same,IC50,[5],8330 nM (active)
same,fold change,"[6]; stronger effect = lower value, cell number ratio, induced over uninduced",0.698 (active)
same,fold change,[6]; measured here: relative caspase fold change +Dox/-Dox,1.37
same,cell count,"[6]; measured here: total cells with miR-34 induction, stronger effect = lower value",3830
same,cell count,[6]; measured here: total cells without miR-34 induction,5480
same,z-score,"[7]; MELAS cybrid survival, CellTiter-Glo 48 h, stronger effect = higher value",-0.444 (inactive)
same,z-score,"[7]; Rieske KO mouse fibroblast survival, CellTiter-Glo 72 h",-0.225
CN(C)C/C=C/C(=O)Nc1ccc(C(=O)Nc2cccc(Nc3ncc(Cl)c(-c4c[nH]c5ccccc45)n3)c2)cc1,AC50,[1],263 nM (active)
same,AC50,[2],209 nM (active)
same,AC50,[3],209 nM (active)
same,AC50,[4],263 nM (active)
same,IC50,[5],295 nM (active)
same,inhibition,"[8]; at 0.5 µM, stronger effect = higher value",-12.9% (inactive)
same,inhibition,"[8]; measured here: combination with BGB IC20, at 0.005 µM",-29.1%
same,inhibition,"[8]; measured here: combination with BGB IC40, at 0.005 µM",-64.8%
same,inhibition,[8]; [20],7.86%
same,inhibition,"[8]; measured here: combination with cisplatin, at 0.5 µM, stronger effect = higher value",-42.5%
same,inhibition,"[8]; measured here: combination with cisplatin, at 5 µM, stronger effect = higher value",89.6%
same,inhibition,"[9]; BGB combo, at 5 µM",97.3%
same,inhibition,[9]; at 0.5 µM,42.9% (inactive)
same,inhibition,"[9]; cisplatin combo, at 5 µM",98.3%
same,inhibition,[9]; [21],43.5%
same,inhibition,[9]; [22],38.3%
same,inhibition,"[9]; single agent, at 5 µM",98.9%
same,inhibition,"[10]; BGB IC20 combo, at 0.005 µM",97.6%
same,inhibition,"[10]; BGB IC40 combo, at 0.005 µM",98.3%
same,inhibition,"[10]; BGB IC40 combo, at 0.05 µM",102%
same,inhibition,[10]; at 0.5 µM,-27.1% (inactive)
same,inhibition,"[10]; cisplatin combo, at 0.05 µM",102%
same,inhibition,"[10]; cisplatin combo, at 0.5 µM",-38.3%
same,inhibition,"[10]; cisplatin combo, at 5 µM",33.8%
same,inhibition,"[10]; measured here: 5 uM single agent, at 5 µM",11.6%
same,inhibition,[11]; at 0.5 µM,103% (active)
same,inhibition,[11]; [20],23.8%
same,inhibition,[11]; [23],101%
same,inhibition,"[11]; measured here: combination with cisplatin, at 5 µM",97.5%
same,inhibition,[12]; at 0.5 µM,91.8% (active)
same,inhibition,"[12]; measured here: with BGB IC20, at 0.5 µM",89.2%
same,inhibition,"[12]; measured here: with BGB IC20, at 5 µM",99.9%
same,inhibition,"[12]; measured here: with cisplatin IC20, at 0.5 µM",92.7%
same,inhibition,"[12]; measured here: with cisplatin IC20, at 5 µM",99.8%
same,inhibition,"[12]; single agent, at 5 µM",100%
same,inhibition,[13]; at 0.5 µM,41.6% (inactive)
same,inhibition,"[13]; measured here: combination with BGB at IC20, at 0.5 µM",72.6%
same,inhibition,"[13]; measured here: combination with cisplatin at IC20, at 0.5 µM",29.6%
same,inhibition,[14]; at 0.5 µM,64.6% (inactive)
same,inhibition,"[14]; measured here: combo with BGB at IC20, at 0.5 µM",57.2%
same,inhibition,"[14]; measured here: combo with cisplatin at IC20, at 0.5 µM",71.3%
same,inhibition,[15]; at 0.5 µM,74.6% (inactive)
same,inhibition,"[15]; measured here: inhibition with BGB combination, at 0.05 µM",9.81%
same,inhibition,"[15]; measured here: inhibition with cisplatin combination, at 0.05 µM",0.164%
same,inhibition,[16]; at 0.5 µM,57.8% (inactive)
same,inhibition,"[16]; measured here: BGB combination, at 0.5 µM",51.4%
same,inhibition,"[16]; measured here: BGB combination, at 5 µM",40.9%
same,inhibition,"[16]; measured here: cisplatin combination, at 0.5 µM",50.4%
same,inhibition,"[16]; measured here: cisplatin combination, at 5 µM",69.8%
same,inhibition,[17]; at 0.5 µM,32.3% (inactive)
same,inhibition,"[17]; cisplatin combination, at 0.5 µM",10%
same,inhibition,"[17]; cisplatin combination, at 5 µM",35.4%
same,inhibition,"[17]; measured here: BGB IC40 combination 0.05 uM, at 0.05 µM",15.5%
same,inhibition,"[17]; single agent, at 5 µM",89%
same,inhibition,[18]; at 0.5 µM,66.8% (inactive)
same,inhibition,"[18]; cisplatin combo, at 5 µM",71.7%
same,inhibition,"[18]; measured here: BGB IC40 combination, at 0.05 µM",52.8%
same,inhibition,[18]; [23],69.4%
same,inhibition,"[18]; single agent, at 5 µM",89.7%
same,inhibition,[19]; at 0.5 µM,80.7% (active)
same,inhibition,[19]; [21],72.6%
same,inhibition,[19]; [22],84.4%
same,inhibition,"[19]; single agent, at 0.05 µM",-55.9%
same,inhibition,"[19]; single agent, at 5 µM",99.8%

# Source: PubChem BioAssay
